Measurements reported in PubChem BioAssay (NCATS).
Inconclusive results are not listed. Active and inactive are the calls of the source. Calls follow the shape of the dose curve; as a rule, active = well fitted cell-killing curve with a large enough effect; inconclusive = small, poorly fitted or top-dose-only effect; inactive = flat fitted curve, though single readings scatter.

How the values were obtained:
[1] = Cell Viability - LYMP2-008 (AID 980); also: nearly all actives have a fitted effect of over 60% in size
Summary of the method: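 Cytotoxicity determined from ATP-dependent luciferase luminescence (CellTiter-Glo) following 24 h compound exposure of human lymphoblastoid LYMP2-008 cells at 37 C. Concentration-response data fitted to the Hill equation to give AC50.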

[2] = Cell Viability - LYMP2-010 (AID 981); also: nearly all actives have a fitted effect of over 55% in size
Summary of the method: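 CellTiter-Glo ATP luminescence measured cytotoxicity after 24 h compound exposure at 37 C. LYMP2-010 cells were seeded at 2500/well, with tetraoctylammonium bromide as control; concentration-response curves gave AC50 values by the Hill equation.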

[3] = Cell Viability - LYMP2-012 (AID 982);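 also: cellular ATP by luciferase luminescence where a drop means cytotoxicity; cells exposed to compound for one day before reading; nearly all actives have a fitted effect of over 55% in size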
[4] = Cell Viability - LYMP2-014 (AID 983); also: series mostly up to about 92 µM; nearly all actives have a fitted effect of over 50% in size
Summary of the method: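 Intracellular ATP loss, read by luciferase luminescence, measures acute cytotoxicity after 24 h compound exposure of lymphoblastoid LYMP2-014 cells (2500/well, 37 C). Concentration-response data fitted to the Hill equation for AC50.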

[5] = Cell Viability - LYMP2-016 (AID 984); also: nearly all actives have a fitted effect of over 55% in size
Summary of the method: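 qHTS, 1536-well: 2500 LYMP2-016 cells/well, 5 hr 37 C, compound added, 24 hr 37 C, CellTiter-Glo 30 min RT, luminescence. Tetraoctylammonium bromide positive control. AC50 via Hill fit.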

[6] = Cell Viability - LYMP2-018 (AID 985); also: nearly all actives have a fitted effect of over 50% in size
Summary of the method: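 Viability read as CellTiter-Glo luminescence (cellular ATP) after 24 hr compound exposure at 37 C of 2500 LYMP2-018 lymphoblastoid cells/well, pre-plated 5 hr. Hill-equation modelling gave AC50.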

[7] = Cell Viability - LYMP2-020 (AID 986); also: series mostly up to about 92 µM; nearly all actives have a fitted effect of over 55% in size
Summary of the method: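 Cytotoxicity in qHTS format: luminescent ATP readout from CellTiter-Glo after 24 h compound exposure at 37 C in complete medium. LYMP2-020 lymphoblastoid cells were seeded at 2500/well; concentration-response data fitted to the Hill equation for AC50.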

[8] = Cell Viability - LYMP2-022 (AID 987); also: nearly all actives have a fitted effect of over 55% in size
Summary of the method: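 Cytotoxicity read as decreased cellular ATP (CellTiter-Glo luminescence, 30 min room temperature) after 24 hours compound exposure of 2500 lymphoblastoid LYMP2-022 cells/well at 37 C. Concentration-response data fitted with standard Hill equation for AC50.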

[9] = Cell Viability - LYMP2-024 (AID 988); also: nearly all actives have a fitted effect of over 60% in size
Summary of the method: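 Cytotoxicity was taken as a decrease in ATP (CellTiter-Glo luminescence) after 24 hr compound exposure at 37 C of LYMP2-024 lymphoblastoid cells, 2500 cells/well. Concentration-response data were fitted to the Hill equation to give AC50.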

[10] = Cell Viability - LYMP2-026 (AID 989); also: nearly all actives have a fitted effect of over 50% in size
Summary of the method: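 Cytotoxicity read as ATP-dependent luminescence (CellTiter-Glo, 30 min room temperature) after 24 h compound treatment at 37 C. LYMP2-026 lymphoblastoid line seeded at 2500 cells/well; AC50 derived by standard Hill equation.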

Measured: outcome

COc1ccc(CCC(=O)c2c(O)cc(O[C@@H]3O[C@H](CO)[C@@H](O)[C@H](O)[C@H]3O[C@@H]3O[C@@H](C)[C@H](O)[C@@H](O)[C@H]3O)cc2O)cc1O
inactive: [1] | [2] | [3] | [4] | [5] | [6] | [7] | [8] | [9] | [10]

C=C1C[C@]23C[C@@]1(O)CC[C@H]2[C@@]12C=C[C@H](O)[C@@](C)(C(=O)O1)[C@H]2[C@@H]3C(=O)O
inactive: [1] | [2] | [3] | [4] | [5] | [6] | [7] | [8] | [9] | [10]
